About 4,300 (8.3%) of roughly 52,000 compounds were called active. Many of the other results were omitted from the sample, so actives are more common in it than they were. Values without a mark were called inactive. Cut-off read from the data, not from the text of the source: active = survival mostly below about 52% (no sharp cut-off); inactive = mostly above about 56%.
These compounds were tested on DeltatarO mutant (assay: growth inhibition of S. aureus wild type versus tarO mutant, primary screen, teichoic acid synthesis inhibitors, RN4220, OD600 (AID 463173)). Details: OD600, 18 h, active compounds read low, screened at 18.75 µg/mL (by protocol).
`O=S(=O)(NCc1ccco1)c1ccc(-c2ccc(S(=O)(=O)NCc3ccco3)cc2)cc1` was tested, and the survival was 64%.
`c1ccc(-c2cn(-c3ccccc3)c3ncnc(N4CCN(c5ccccc5)CC4)c23)cc1` showed a survival of 90%.
For `O=C(CSC1=Nc2ccccc2C2=NC(CCC(=O)NC3CCCCC3)C(=O)N12)Nc1cccc(Cl)c1` (stereo not drawn), the survival was 112%.
With `COc1ccccc1N1CCN(CC(O)COc2ccc(C)cc2C(C)(C)C)CC1` (stereo not drawn) the survival was 1% (active).
In the case of `O=C1c2[nH]nc(-c3ccccc3O)c2C(c2ccccc2F)N1Cc1cccnc1` (stereo not drawn), the survival is reported as 87%.
With `COc1ccc2cc(CNc3ccc(OC)c(OC)c3)c(=O)n(CC(=O)Nc3ccc(C)cc3)c2c1` the survival was 74%.
With `COc1ccc2nc(NC(=O)c3cc(=O)c4cc(C)c(C)cc4o3)sc2c1` the survival was 58%.
Work on `O=C(O)CCC(=O)Nc1ccncc1` yielded a survival of 92%.
`Cc1cc2c(cc1S(=O)(=O)NCc1ccccc1Cl)OCCN2C` gave a survival of 106%.
For `O=C(Nc1ccc(F)cc1)[C@@H](c1ccccc1)N1Cc2ccccc2C1=O`, the survival was 38% (active).
`O=C(Nc1nc2c(F)cccc2s1)c1ccc(S(=O)(=O)N2CCCc3ccccc32)cc1` gave a survival of 102%.
With `CCCNC(=O)Cn1nc(-c2ccc(C)cc2)c2cnc3ccc(CC)cc3c21` the survival was 37% (active).
For `Cc1ccc(O)c(-c2ccnc3cc(-c4ccc(Cl)cc4)nn23)c1`, the survival was 86%.
With `Cc1ccc(N2CCN(S(=O)(=O)c3cc(Br)cc4c3N(C(=O)C3CC3)CC4)CC2C)cc1` (stereo not drawn) the survival was 70%.
Compound `O=C(C1CCCN(S(=O)(=O)c2cccc3nsnc23)C1)N1CCN(c2ccccc2Cl)CC1` (stereo not drawn) has a survival of 107%.
`Cc1nc(SCc2cccc(Cl)c2)nc2c1CCCC2` was tested, and the survival was -2% (active).
In the case of `Cc1ccc2nc(Cl)c3cc(C(=O)N4CCCCC4C)sc3c2c1` (stereo not drawn), the survival is reported as 23% (active).
`COc1ccc(-c2nc3ccccc3o2)cc1NC(=O)c1cc([N+](=O)[O-])ccc1N1CCOCC1` was tested, and the survival was 44% (active).
For `Cc1ccc2c(=O)cc(C(=O)Nc3ccc(S(=O)(=O)Nc4nc(C)cc(C)n4)cc3)oc2c1`, the survival was 78%.
For `CCOC(=O)c1cc2c(=O)n3ccccc3nc2n(CC2CCCO2)c1=NC(=O)c1ccccc1OCC` (stereo not drawn), the survival was 51%.
Work on `CN(Cc1ccccc1)Cn1[nH]c(=O)ccc1=O` yielded a survival of 110%.
With `Cc1ccc(-c2cc(C(=O)Oc3ccccc3Cl)no2)cc1C` the survival was -1% (active).
`O=C(Nc1ccccc1F)C(Cc1ccccc1)N1Cc2ccccc2C1=O` (stereo not drawn) showed a survival of 60%.
`Cc1ccc(-c2onc(C)c2C)cc1S(=O)(=O)NCc1ccco1` showed a survival of 87%.
In the case of `COc1ccccc1OC(C)C(=O)Nc1cccc(-c2nc3ccccc3s2)c1` (stereo not drawn), the survival is reported as 37% (active).
In the case of `O=C(COCc1cc(-c2ccco2)on1)Nc1cccc(O)c1`, the survival is reported as 78%.
`COc1cccc(CNC(=O)C2CCCN(S(=O)(=O)c3ccc4c(ccn4C)c3)C2)c1OC` (stereo not drawn) was tested, and the survival was 101%.
With `CC(=O)Nc1ccc(-n2c(CCC(=O)O)ccc2-c2ccc(Br)cc2)cc1` the survival was 45% (active).
Work on `O=C(NC1CC(=O)N(c2ccc(F)cc2)C1)c1ccc(S(=O)(=O)N2CCOCC2)cc1` (stereo not drawn) yielded a survival of 93%.
`O=[N+]([O-])c1cc(-c2nc(-c3ccncc3)no2)ccc1NCc1ccccc1` showed a survival of 109%.
In the case of `CCn1c(C(=O)Nc2ccc(C)cc2C)cc2sc(Cl)cc21`, the survival is reported as 58%.
For `COc1ccccc1-c1c(C)nn2c(C(F)(F)F)cc(-c3ccccc3)nc12`, the survival was 41%.
With `CCOC(=O)c1c(-c2ccccc2)oc2ccc(OCc3cccc(Br)c3)cc12` the survival was 38% (active).
Compound `C#CCN1CCc2cc(OC)c(OC)cc2C1C` (stereo not drawn) has a survival of 101%.
`CCOC(=O)c1ccccc1NC(=O)CSc1ncc2c(n1)-c1ccccc1N(CC)S2(=O)=O` was tested, and the survival was 83%.
Compound `CCOC(=O)c1ccc(NC(=O)Cn2c(=O)cc(C(F)(F)F)c3c(C)nn(C)c32)cc1` has a survival of 95%.
For `COc1ccc(CCNC(=O)c2cc(-c3ccc(Cl)cc3)on2)cc1OC`, the survival was 64%.
`Cc1cc(F)ccc1NC(=O)C1CCN(C(=O)c2cnn(-c3ccccc3)c2-n2cccc2)CC1` gave a survival of 80%.
With `Nc1ncc(S(=O)(=O)NCc2ccccc2)cn1` the survival was 70%.
With `CCc1ccc(NC(=O)CSc2nc(-c3ccccc3)c(C#N)c(=O)[nH]2)cc1` the survival was 78%.
For `COc1ccc(C)cc1NC(=O)N1CC(C)Sc2ccccc21` (stereo not drawn), the survival was 55%.
Compound `COc1ccc(Nc2ncc(C(=O)Nc3cccc(OC)c3)c3ccccc23)cc1` has a survival of 106%.
Work on `COc1ccc(CNC(=O)c2ccc3c(c2)N(Cc2cccc(Cl)c2)C(=O)c2ccccc2S3)c(OC)c1` yielded a survival of 83%.
Compound `COc1ccc2nc(N3CCN(C(=O)c4ccco4)CC3)sc2c1` has a survival of 88%.
`COc1ccc(-n2nc(C(=O)N3CCN(c4cccc(C)c4)C(C)C3)c3c4ccccc4n(C)c3c2=O)cc1` (stereo not drawn) showed a survival of 76%.
Compound `Cc1cc(C)cc(NC(=O)CSc2nc(-c3ccccc3)nn2C(=O)c2ccco2)c1` has a survival of 110%.
`Cc1cccc(NC(=O)CCNS(=O)(=O)c2cccc3nonc23)c1` was tested, and the survival was 44% (active).
Work on `COc1ccccc1CNC(=O)CCc1c(C)nn(-c2ccc(N3CCOCC3)nn2)c1C` yielded a survival of 80%.
For `CC(C)CCn1c(SCc2cccc(F)c2)nc2ccsc2c1=O`, the survival was 87%.
`O=C(Nc1ccc(-c2nc3ccccc3s2)c(O)c1)c1ccc(Br)cc1` was tested, and the survival was 87%.
In the case of `Cc1ccc(S(=O)(=O)CCSc2nc(C)cc(C)c2C#N)cc1`, the survival is reported as 53%.
`Cc1cc2oc(=O)c(CC(=O)O)c(C)c2c2occ(-c3ccccc3)c12` was tested, and the survival was 53%.
With `c1ccc(CN2CCN(c3ncnc4c3cnn4-c3ccccc3)CC2)cc1` the survival was 69%.
`CC(=O)C1=C(c2cccc([N+](=O)[O-])c2)N(C(C)=O)n2c(nnc2-c2ccc(C)cc2)S1` showed a survival of 89%.
`Cc1cc(C)n(-c2nc(C)c(C)c(=O)n2CC(=O)Nc2cccc([N+](=O)[O-])c2)n1` was tested, and the survival was 52% (active).
With `FC(F)(F)c1cc(-c2ccccc2)nc2cc(-c3ccc(Br)cc3)nn12` the survival was 42% (active).
For `Cc1sc2ncn(CC(=O)N(C)c3ccc(Br)cc3)c(=O)c2c1S(=O)(=O)N1CCC(C)CC1`, the survival was 70%.
For `COc1ccc(-c2ccc3c(N)c(C(=O)c4ccc(OC)c(OC)c4)sc3n2)cc1`, the survival was 52%.
`COc1ccc(-c2noc(CN(C)S(=O)(=O)c3c(C)cc(C)cc3C)n2)cc1OC` was tested, and the survival was 45%.
Work on `Cc1ccc(CCNC(=O)C2CC(=O)N(CCc3ccc(C)cc3)C2)cc1` (stereo not drawn) yielded a survival of 101%.
Compound `COc1cccc(C(=O)Nc2ccc(C(=O)OCc3cc(=O)n4nc(C5CC5)sc4n3)cc2)c1` has a survival of 79%.
For `Cc1ccc(-n2ncc(C(=O)N3CCN(c4cccc(C)c4C)CC3)c2C2CCNCC2)c(C)c1`, the survival was 83%.
With `COc1ccccc1CNC(=O)CCC1N=C2c3ccccc3N=C(SCC(=O)NCCc3ccc(OC)c(OC)c3)N2C1=O` (stereo not drawn) the survival was 92%.
`O=C(O)CCCN1CCCC1=O` gave a survival of 81%.
In the case of `COc1cccc(NC(=O)CC2NCCNC2=O)c1` (stereo not drawn), the survival is reported as 84%.
`COc1cccc(NC(=O)CSc2nc3ccc(NC(=O)c4cccs4)cc3s2)c1` was tested, and the survival was 65%.
`CCOC(=O)CNC(=O)Nc1cc(C(=O)NCc2ccccc2OC)ccc1N1CCCC1` gave a survival of 80%.
Work on `O=C(NCc1ccccc1Cl)c1ccc(Cn2c(=O)c3cccn3c3cccnc32)cc1` yielded a survival of 103%.
Compound `COC(=O)c1c(C)sc(-c2c(-c3ccc(OC)c(F)c3)[nH]c3c2c(=O)n(C)c(=O)n3C)c1O` has a survival of 120%.
`Cc1ccc(-n2c(=O)c3oc4ccccc4c3n(CC(=O)Nc3ccc(F)c(Cl)c3)c2=O)cc1C` showed a survival of 65%.
For `CC(=O)c1ccc(NC(=O)c2cccc(NC(=O)N3CCSc4ncccc43)c2)cc1`, the survival was 79%.
In the case of `CCCCSCCCNC(=O)C1CCN(Cc2nc(-c3ccc(CC)cc3)oc2C)CC1`, the survival is reported as 46% (active).
`COc1ccc(Nc2cc(C)c3ccccc3n2)cc1` was tested, and the survival was 96%.
Compound `COC(=O)CSc1nc(-c2ccc(F)cc2)cc(C(F)(F)F)n1` has a survival of 126%.
With `COc1ccc(CCNC(=O)c2ccc(Cn3c(=O)c4ccccc4n(Cc4cccc(F)c4)c3=O)cc2)cc1OC` the survival was 78%.
`Cc1ccc(NC(=O)C2CCN(C(=O)c3cnn(-c4ccccc4)c3-n3cccc3)CC2)cc1` showed a survival of 93%.
Work on `Cc1ccc(Cl)cc1N1CCN(C(=O)C2CCCN(S(=O)(=O)c3ccc(Br)s3)C2)CC1` (stereo not drawn) yielded a survival of 113%.
`CCc1ccccc1Nc1sc(C(=O)c2cccc(OC)c2)c(N)c1S(=O)(=O)c1ccccc1` was tested, and the survival was 72%.
`Cc1oc(-c2cccc(Cl)c2)nc1CN1CCCC(C(=O)NCc2ccc(F)cc2)C1` (stereo not drawn) showed a survival of 52%.
`Cc1ccc(C(=O)CC2(O)C(=O)N(CCc3ccccc3)c3ccc(Cl)cc32)cc1` (stereo not drawn) was tested, and the survival was 17% (active).
In the case of `CCc1c(C)sc2c1CCN(Cc1ccccc1F)C2c1ccccc1` (stereo not drawn), the survival is reported as 102%.
`O=C(NC12CC3CC(CC(C3)C1)C2)N1CCC(O)(c2ccc3c(c2)OCO3)CC1` showed a survival of 81%.
Work on `CN(C)c1ccc(CNC(=O)CN2C(=O)CCn3nc(-c4cn(C)c5ccccc45)cc32)cc1` yielded a survival of 54%.
In the case of `CCOc1ccc(CNC(=O)c2ccc3c(c2)nc2n3CCOC2)cc1OC`, the survival is reported as 6% (active).
In the case of `O=C(Nc1cccc(C(F)(F)F)c1)Nc1ccc2snnc2c1`, the survival is reported as 11% (active).
In the case of `Cc1ccc(C(=O)c2oc3ccccc3c2NC(=O)COc2ccccc2C)cc1`, the survival is reported as 95%.
`O=C(Cc1cccs1)NC1CC(=O)N(c2ccc(Cl)cc2)C1` (stereo not drawn) showed a survival of 67%.
For `COc1cccc(-c2cc(C(F)(F)F)nc(NCCc3ccccc3)n2)c1`, the survival was -8% (active).

— PubChem BioAssay AID463173 (ICCB-Longwood Screening Facility, Harvard Medical School, 2010)
